In assay [1] the target is T1, Ephrin type-A receptor 3 (Homo sapiens) (UniProt P29320).
T1 sequence (whole entry): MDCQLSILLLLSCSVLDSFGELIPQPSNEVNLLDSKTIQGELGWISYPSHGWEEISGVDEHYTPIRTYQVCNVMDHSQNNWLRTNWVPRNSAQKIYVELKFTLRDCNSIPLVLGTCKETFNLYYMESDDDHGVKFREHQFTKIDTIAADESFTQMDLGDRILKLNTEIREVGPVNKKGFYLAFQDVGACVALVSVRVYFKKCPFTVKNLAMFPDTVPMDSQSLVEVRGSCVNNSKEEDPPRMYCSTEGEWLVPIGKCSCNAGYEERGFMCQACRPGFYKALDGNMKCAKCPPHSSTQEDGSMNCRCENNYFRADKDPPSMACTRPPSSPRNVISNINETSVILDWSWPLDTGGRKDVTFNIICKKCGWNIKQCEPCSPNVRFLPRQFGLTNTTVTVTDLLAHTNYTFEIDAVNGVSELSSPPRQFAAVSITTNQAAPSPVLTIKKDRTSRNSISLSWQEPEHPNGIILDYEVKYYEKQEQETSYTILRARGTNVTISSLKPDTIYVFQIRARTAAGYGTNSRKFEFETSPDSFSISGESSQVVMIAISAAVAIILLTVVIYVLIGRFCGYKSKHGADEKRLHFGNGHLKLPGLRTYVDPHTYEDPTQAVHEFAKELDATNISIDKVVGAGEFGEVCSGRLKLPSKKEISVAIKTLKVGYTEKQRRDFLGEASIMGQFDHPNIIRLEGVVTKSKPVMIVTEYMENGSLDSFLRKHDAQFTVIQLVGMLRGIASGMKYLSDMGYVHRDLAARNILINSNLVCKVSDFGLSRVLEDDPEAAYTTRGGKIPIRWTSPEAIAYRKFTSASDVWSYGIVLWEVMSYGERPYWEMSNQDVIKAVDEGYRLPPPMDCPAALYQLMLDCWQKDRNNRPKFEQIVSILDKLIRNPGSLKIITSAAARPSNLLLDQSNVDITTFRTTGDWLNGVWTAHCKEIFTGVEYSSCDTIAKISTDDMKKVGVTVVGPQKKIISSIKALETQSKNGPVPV
The note with it: at 10 µM.

Assay [2] addresses Ephrin type-A receptor 4 (Homo sapiens) (UniProt P54764). The note with it: at 1 µM.
Assay [3] shares this target. As to conditions: at 10 µM.
For assay [4], the target named is Ephrin type-A receptor 5 (Homo sapiens) (UniProt P54756). As to conditions: at 1 µM.
Assay [5] has the same target. The note with it: at 10 µM.
Assay [6] has as its target Ephrin type-A receptor 7 (Homo sapiens) (UniProt Q15375). The note with it: at 1 µM.
Assay [7] has the same target. As to conditions: at 10 µM.
The target of assay [8] is T2, Ephrin type-A receptor 8 (Homo sapiens) (UniProt P29322).
T2 sequence (whole entry): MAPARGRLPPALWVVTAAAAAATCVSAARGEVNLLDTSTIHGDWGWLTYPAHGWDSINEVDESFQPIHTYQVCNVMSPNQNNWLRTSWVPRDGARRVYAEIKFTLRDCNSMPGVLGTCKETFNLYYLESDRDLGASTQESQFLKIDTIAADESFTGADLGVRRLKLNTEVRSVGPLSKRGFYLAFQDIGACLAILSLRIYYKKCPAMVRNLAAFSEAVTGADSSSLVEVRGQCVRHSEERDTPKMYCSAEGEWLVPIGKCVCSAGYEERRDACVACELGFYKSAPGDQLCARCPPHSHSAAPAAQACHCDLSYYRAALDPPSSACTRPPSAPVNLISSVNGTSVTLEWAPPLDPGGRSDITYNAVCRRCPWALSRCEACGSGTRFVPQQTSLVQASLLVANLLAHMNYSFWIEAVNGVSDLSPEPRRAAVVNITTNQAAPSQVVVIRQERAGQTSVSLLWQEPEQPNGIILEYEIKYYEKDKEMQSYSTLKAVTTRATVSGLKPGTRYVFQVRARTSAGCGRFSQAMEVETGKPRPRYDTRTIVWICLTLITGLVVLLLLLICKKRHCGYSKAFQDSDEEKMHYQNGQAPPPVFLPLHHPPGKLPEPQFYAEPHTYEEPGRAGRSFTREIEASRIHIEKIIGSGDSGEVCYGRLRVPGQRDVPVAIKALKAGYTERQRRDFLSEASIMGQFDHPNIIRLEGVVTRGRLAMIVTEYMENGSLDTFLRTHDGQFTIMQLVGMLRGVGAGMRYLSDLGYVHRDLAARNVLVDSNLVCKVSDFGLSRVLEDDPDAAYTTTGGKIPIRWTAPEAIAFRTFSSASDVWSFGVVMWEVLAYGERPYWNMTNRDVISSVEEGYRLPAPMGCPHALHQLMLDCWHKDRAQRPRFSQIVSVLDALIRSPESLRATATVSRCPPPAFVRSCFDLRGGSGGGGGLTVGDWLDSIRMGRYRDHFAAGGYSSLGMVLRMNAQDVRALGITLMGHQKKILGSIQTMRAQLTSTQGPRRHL
The note with it: at 1 µM.

Assay [9] concerns the target T2, Ephrin type-A receptor 8 (Homo sapiens). The note with it: at 10 µM.
In assay [10] the target is T3, Ephrin type-B receptor 1 (Homo sapiens) (UniProt P54762).
T3 sequence (whole entry): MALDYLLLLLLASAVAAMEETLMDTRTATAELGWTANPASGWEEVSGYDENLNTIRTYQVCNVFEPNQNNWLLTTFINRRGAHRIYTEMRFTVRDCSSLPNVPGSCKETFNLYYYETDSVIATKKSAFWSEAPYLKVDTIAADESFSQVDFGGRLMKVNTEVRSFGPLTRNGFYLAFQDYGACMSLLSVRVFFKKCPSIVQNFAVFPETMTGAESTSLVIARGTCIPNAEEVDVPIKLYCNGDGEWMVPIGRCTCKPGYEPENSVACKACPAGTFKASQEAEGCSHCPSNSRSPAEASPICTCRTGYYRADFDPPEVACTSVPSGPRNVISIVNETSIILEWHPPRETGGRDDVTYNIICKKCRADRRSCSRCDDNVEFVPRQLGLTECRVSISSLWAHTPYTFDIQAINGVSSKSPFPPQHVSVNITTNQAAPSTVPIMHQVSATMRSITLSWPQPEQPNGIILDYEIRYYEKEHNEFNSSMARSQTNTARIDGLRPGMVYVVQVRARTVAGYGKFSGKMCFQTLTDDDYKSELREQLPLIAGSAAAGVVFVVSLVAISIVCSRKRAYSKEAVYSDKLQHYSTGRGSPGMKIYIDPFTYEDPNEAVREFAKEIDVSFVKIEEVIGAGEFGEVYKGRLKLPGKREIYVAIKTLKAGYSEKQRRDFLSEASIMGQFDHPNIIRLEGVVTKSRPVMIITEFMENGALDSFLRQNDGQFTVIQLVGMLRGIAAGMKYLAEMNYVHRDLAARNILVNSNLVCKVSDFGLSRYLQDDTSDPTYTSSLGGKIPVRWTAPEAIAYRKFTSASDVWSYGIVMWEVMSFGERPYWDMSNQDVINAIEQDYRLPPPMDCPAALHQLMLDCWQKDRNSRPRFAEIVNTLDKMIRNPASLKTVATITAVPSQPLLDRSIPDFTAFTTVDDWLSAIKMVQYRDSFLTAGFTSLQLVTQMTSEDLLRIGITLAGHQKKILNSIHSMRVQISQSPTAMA
The note with it: at 1 µM.

Structures are written as SMILES.

The values that follow come from ChEMBL document CHEMBL2218924, “A broad activity screen in support of a chemogenomic map for kinase signalling research and drug discovery” (Biochem J, 2013).

Sequence of Ephrin type-A receptor 5 (Homo sapiens) (P54756 whole entry): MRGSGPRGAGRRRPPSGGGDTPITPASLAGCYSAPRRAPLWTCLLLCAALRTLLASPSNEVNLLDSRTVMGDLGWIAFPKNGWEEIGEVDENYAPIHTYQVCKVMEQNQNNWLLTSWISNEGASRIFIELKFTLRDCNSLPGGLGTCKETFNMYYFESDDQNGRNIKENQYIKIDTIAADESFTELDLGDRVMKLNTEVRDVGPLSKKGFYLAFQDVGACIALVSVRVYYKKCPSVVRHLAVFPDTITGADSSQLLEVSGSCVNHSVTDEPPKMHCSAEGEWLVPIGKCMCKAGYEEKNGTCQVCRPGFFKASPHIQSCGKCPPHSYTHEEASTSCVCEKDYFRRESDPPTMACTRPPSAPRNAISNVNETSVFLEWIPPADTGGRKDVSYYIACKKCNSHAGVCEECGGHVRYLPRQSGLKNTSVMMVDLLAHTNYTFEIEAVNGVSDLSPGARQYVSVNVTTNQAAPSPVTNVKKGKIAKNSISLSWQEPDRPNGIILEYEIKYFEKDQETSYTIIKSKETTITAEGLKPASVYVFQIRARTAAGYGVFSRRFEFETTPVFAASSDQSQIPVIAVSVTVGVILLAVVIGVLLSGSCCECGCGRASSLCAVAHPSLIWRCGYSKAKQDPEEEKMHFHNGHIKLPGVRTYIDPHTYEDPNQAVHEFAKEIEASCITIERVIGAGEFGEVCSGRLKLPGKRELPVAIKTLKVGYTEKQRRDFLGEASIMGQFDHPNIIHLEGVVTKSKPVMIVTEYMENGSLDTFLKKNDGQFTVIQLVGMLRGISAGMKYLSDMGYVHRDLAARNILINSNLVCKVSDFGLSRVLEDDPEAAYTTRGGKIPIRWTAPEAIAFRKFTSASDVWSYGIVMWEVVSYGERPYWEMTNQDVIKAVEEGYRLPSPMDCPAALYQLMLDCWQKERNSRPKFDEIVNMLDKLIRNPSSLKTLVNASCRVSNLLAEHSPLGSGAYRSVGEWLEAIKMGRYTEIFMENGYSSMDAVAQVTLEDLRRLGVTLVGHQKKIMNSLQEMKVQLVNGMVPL
Sequence of Ephrin type-A receptor 4 (Homo sapiens) (P54764 whole entry): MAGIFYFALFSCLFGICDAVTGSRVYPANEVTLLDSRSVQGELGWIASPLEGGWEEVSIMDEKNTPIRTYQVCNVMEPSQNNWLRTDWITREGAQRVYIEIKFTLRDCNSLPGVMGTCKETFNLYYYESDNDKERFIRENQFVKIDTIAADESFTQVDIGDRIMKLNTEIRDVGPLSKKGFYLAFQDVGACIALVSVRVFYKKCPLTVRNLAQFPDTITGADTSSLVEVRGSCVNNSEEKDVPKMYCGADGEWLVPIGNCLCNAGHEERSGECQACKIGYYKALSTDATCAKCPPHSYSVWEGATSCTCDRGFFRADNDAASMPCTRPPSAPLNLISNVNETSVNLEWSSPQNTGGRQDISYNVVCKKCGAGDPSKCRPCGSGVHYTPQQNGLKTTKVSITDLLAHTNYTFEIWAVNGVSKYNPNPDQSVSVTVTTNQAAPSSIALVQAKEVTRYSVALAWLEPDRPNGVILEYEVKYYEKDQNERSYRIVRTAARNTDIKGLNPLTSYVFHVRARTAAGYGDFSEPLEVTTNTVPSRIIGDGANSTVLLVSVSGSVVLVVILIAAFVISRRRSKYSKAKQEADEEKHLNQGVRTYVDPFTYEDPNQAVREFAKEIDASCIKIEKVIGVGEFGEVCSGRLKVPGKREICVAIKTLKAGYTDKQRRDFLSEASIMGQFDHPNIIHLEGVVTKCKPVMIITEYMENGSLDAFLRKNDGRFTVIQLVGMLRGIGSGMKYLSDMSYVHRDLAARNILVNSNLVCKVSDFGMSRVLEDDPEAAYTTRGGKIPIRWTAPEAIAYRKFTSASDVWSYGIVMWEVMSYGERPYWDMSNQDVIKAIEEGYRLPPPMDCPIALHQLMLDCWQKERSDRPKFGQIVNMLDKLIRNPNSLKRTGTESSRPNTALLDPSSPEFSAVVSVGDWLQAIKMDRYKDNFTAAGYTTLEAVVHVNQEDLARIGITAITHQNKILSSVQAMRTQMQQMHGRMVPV
Sequence of Ephrin type-A receptor 7 (Homo sapiens) (Q15375 28-998 limits assumed): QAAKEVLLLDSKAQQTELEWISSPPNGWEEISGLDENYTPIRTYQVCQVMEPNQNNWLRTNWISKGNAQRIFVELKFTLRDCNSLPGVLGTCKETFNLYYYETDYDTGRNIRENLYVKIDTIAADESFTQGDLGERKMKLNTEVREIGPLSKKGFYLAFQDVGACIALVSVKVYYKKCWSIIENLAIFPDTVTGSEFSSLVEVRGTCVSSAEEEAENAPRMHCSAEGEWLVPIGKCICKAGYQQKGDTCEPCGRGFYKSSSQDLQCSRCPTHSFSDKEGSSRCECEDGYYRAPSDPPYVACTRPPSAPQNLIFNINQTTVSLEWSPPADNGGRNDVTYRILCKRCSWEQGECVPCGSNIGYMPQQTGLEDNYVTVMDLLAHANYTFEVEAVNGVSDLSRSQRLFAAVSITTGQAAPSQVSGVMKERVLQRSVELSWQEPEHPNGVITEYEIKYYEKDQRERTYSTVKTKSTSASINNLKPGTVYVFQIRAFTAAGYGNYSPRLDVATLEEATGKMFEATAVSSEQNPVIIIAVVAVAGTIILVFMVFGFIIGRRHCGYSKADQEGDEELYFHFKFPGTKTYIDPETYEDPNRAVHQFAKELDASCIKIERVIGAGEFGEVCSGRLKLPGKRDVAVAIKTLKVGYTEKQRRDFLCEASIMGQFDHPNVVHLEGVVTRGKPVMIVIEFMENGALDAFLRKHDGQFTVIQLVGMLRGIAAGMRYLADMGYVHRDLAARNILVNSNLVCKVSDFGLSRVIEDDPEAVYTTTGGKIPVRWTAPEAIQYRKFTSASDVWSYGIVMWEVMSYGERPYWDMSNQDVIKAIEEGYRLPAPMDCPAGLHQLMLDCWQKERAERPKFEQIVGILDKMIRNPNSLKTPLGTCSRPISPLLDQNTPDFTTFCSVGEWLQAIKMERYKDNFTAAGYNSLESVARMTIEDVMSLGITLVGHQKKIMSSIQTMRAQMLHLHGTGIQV

In the case of `CC(C)n1cnc2c(NCc3ccccc3)nc(NCCCO)nc21`, the residual activity – broadly, the signal under treatment as a percentage of the control signal – in [1] amounted to 101%; in assay [2], 109%; in assay [3] it was 104%; in assay [4] it was 96%; in [5], 84%; in assay [6], 84%. Further, the residual activity was 78% in [7], 97% in assay [8], 94% in assay [9] and 93% in assay [10].
